A selection: hits, their analogues and other compounds. The true share with any hit is near 12%.
Sfp PPTase inh: Sfp phosphopantetheinyl transferase inhibition. Biochemical Sfp PPTase activity, qHTS. Potency, µM, for inactives: largest response in the series, negative = inhibition, actives largely listed as inhibitors. hit rate 3.5% among 310,000. AID 1490;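 note: the enzyme is Sfp with the accession as filed and its product quenches rhodamine fluorescence; 0% = enzyme reaction without inhibitor and -100% = no enzyme wells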
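Fluorescence-quenching assay: 15 nM Sfp-PPTase preincubated 15 min at room temperature with compound, then 5 uM rhodamine-CoA and 12.5 uM BHQ-2-labelled YbbR peptide added. Fluorescence (ex 525/em 598 nm) read at start and after 30 min; difference gives rate.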
G9a inh: inhibitors of human histone lysine methyltransferase G9a; Q96KQ7; G9a H3K9 monomethylation, AlphaScreen, 2 h; Potency, µM (titrated, usually from 102 µM), inactives show at the highest dose activity, negative = inhibition, hits mostly inhibitors; hit rate 8.8% among 350,000; AID 504332; note: % is set by controls: 0 for no effect and ±100 for the full control effect; nearly all actives have a fitted effect of over 75% in size
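Step 1: enzyme (final 20 nM) with compound, 15 min RT. Step 2: substrate peptide 500 nM and SAM 20 uM, 2 h RT. Step 3: anti-H3K9me1 antibody and AlphaScreen beads, 10 min, then plate read.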
L3MBTL1 inh: L3MBTL1 (human) inhibition | Q9Y468 | AlphaScreen L3MBTL1–H3K9me1 peptide binding | Potency, µM (series often up to 57.1 µM), for inactives: at the highest dose activity, negative = inhibition, hits mostly inhibitors | hit rate 0.66% among 230,000 | AID 485360; note: % is set by controls: 0 for no effect and ±100 for the full control effect; nearly all actives have a fitted effect of over 60% in size
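AlphaScreen proximity signal between nickel-chelate acceptor and streptavidin donor beads (final 10 ug/mL) reports binding of 50 nM L3MBTL1 to 75 nM biotin-H3 K9me1 peptide; complex incubated with compounds 30 min at room temperature; cefsulodin titration as control.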
JMJD2A Tudor: JMJD2A Tudor domain (human) inhibition | O75164 | AlphaScreen JMJD2A-Tudor / H3K4me3 peptide binding | Potency, µM (titrated, usually from 114 µM), for the others: at the top dose activity change, negative = inhibition, hits mostly inhibitors | hit rate 4.4% among 390,000 | AID 504339; note: % is set by controls: 0 for no effect and ±100 for the full control effect; nearly all actives have a fitted effect of over 50% in size
Target sequence (O75164 whole entry, looked up, the tested form may be a part): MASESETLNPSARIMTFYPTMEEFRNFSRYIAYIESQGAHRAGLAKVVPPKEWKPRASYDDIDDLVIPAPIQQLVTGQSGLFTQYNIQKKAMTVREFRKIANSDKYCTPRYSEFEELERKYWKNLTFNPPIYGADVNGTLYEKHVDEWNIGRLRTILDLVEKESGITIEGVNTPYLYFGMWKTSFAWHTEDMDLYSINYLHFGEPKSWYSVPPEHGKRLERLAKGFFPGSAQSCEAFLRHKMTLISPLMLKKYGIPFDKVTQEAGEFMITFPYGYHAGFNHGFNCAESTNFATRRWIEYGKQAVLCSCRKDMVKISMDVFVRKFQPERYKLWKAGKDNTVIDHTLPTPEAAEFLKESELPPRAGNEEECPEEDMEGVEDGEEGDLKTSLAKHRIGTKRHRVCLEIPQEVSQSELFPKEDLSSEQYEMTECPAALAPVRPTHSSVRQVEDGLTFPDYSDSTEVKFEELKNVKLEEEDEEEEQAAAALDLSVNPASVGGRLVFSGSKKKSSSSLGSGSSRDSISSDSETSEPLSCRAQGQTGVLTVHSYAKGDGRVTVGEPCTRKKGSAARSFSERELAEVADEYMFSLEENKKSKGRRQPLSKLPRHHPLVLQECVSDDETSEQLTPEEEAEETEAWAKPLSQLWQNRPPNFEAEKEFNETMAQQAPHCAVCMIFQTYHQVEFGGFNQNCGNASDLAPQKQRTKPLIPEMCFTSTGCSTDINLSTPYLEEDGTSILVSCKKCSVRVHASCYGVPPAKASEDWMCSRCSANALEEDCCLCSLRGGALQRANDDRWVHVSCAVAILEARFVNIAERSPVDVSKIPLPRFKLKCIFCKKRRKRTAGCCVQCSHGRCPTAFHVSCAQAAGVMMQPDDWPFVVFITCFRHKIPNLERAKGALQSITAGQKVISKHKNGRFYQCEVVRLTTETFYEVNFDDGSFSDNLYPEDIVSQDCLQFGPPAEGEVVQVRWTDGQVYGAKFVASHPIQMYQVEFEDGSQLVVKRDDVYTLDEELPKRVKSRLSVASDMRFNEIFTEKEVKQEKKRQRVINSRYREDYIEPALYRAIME
HP1b binding inh: HP1-beta chromodomain-methylated histone interaction inhibition; P83916; hit rate 0.56% among 390,000; AlphaScreen HP1-beta / biotin-H3K9me3 peptide binding; AID 540317; Potency, µM (titrated, usually from 114 µM), for inactives: top-dose activity change, negative = inhibition, most hits filed as inhibitors; note: nearly all actives have a fitted effect of over 70% in size
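Compound inhibition of the preformed complex between 50 nM HP1-beta and 50 nM biotinylated H3K9me3 peptide was read by AlphaScreen. Buffer was PBS pH 7.4 with 0.01% Tween-20. Incubations ran 30 min at room temperature, with 10 ug/mL donor/acceptor beads.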
BAZ2B block: blocks human BAZ2B; Potency, µM (highest dose often 114 µM), inactives show top-dose activity change, negative = inhibition, usual class: inhibitors; hit rate 4.4% among 360,000; Q9UIF8; AlphaScreen BAZ2B-H3K14Ac peptide displacement; note: % is set by controls: 0 for no effect and ±100 for the full control effect; nearly all actives have a fitted effect of over 60% in size
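Inhibition is scored as reduced AlphaScreen emission. The BAZ2B/b-H3(5-23)K14Ac complex (50 nM each) in PBS pH 7.4, 0.01% Tween-20 meets compound (up to 110 uM) for 30 min at RT before bead addition.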
The depositor's hits bear a star; ! = a repeat was not active; [ ] = dose if it differs, or a comment. Calls come from the whole dose curve; as a rule, active = well fitted curve in the direction sought with a large enough effect; inconclusive = small, poorly fitted or top-dose-only effect, or another doubt; inactive = no such curve, though single readings can be large; an effect the other way counts as inactive or inconclusive. Potency is the fitted concentration of half-maximal effect.

How did CC1CC(C)C[N+](=C2C=C(N3CCCC3)CC(C)(C)C2)C1 (stereo not given) do in these assays?
Sfp PPTase inh: 4%; G9a inh: inconclusive; L3MBTL1 inh: -5%; JMJD2A Tudor: 18µM*; HP1b binding inh: inconclusive; BAZ2B block: -17%

Results for Oc1ccc2ccccc2c1N=Nc1ccccc1F ?
Sfp PPTase inh: 4%; G9a inh: 2.2µM*; L3MBTL1 inh: 8.9µM*; JMJD2A Tudor: 3.5µM*; HP1b binding inh: inconclusive; BAZ2B block: 2.8µM*

What do the screens show for `CSCC[C@H](NC(=O)[C@H](CCCNC(=N)N)NC(=O)[C@H](Cc1ccc(O)cc1)NC(=O)[C@@H]1CCCN1C(=O)CNC(=O)[C@H](CCC(=O)O)NC(=O)[C@H](CC(=O)O)NC(=O)[C@H](CCCCN)NC(=O)[C@H](CCCCN)NC(=O)[C@H](CCC(=O)O)NC(=O)[C@H](C)N)C(=O)N[C@@H](CCC(=O)O)C(=O)N[C@@H](Cc1cnc[nH]1)C(=O)N[C@@H](Cc1ccccc1)C(=O)N[C@@H](CCCNC(=N)N)C(=O)N[C@@H](Cc1c[nH]c2ccccc12)C(=O)NCC(=O)N[C@@H](CO)C(=O)N1CCC[C@H]1C(=O)N1CCC[C@H]1C(=O)N[C@@H](CCCCN)C(=O)N[C@@H](CC(=O)O)C(=O)O`?
Sfp PPTase inh: 8%

Results for CCN(CC)S(=O)(=O)c1ccc(NC(=O)Cc2cccs2)cc1 ?
Sfp PPTase inh: 4%; G9a inh: -7%[59 µM]; JMJD2A Tudor: -23%[11.4 µM]; HP1b binding inh: inconclusive; BAZ2B block: 71µM*

Results for C#CCOCCOCCOCCNc1nc(N2CCN(C(=O)Cn3cc(CCCN=C(N)N)nn3)CC2)nc(N2CCN(C(=O)[C@H](C)n3cc(CCCN=C(N)N)nn3)CC2)n1 ?
Sfp PPTase inh: -5%; G9a inh: 56µM*; L3MBTL1 inh: 6%; JMJD2A Tudor: -23%; HP1b binding inh: 27%; BAZ2B block: inconclusive

Results for CC(C)=CCC/C(C)=C/CC/C(C)=C/CC/C(C)=C/C(=O)O ?
Sfp PPTase inh: 4%

What do the screens show for `CC(=O)Nc1c(O)nc(SCC(=O)Nc2c(C)cccc2C)[nH]c1=O`?
Sfp PPTase inh: 79µM*; G9a inh: inconclusive; JMJD2A Tudor: -23%; HP1b binding inh: 23%; BAZ2B block: 3%

How did CNc1ccccc1C(C)(C)c1cc(-c2cccc(OC)c2)no1 do in these assays?
Sfp PPTase inh: 1%; G9a inh: 1.6µM*; L3MBTL1 inh: -28%; JMJD2A Tudor: -14%; HP1b binding inh: 32%; BAZ2B block: -32%

Results for Cc1ccc(NC(=O)C2CCN(c3nc4ccccc4[nH]3)CC2)c(C)c1 ?
G9a inh: 10%[59 µM]; JMJD2A Tudor: -17%; HP1b binding inh: 21%[57 µM]; BAZ2B block: -2%

How did COC(=O)C1=C(C)[C@H](O)[C@@H](C)[C@](C)(c2cc(OC)c(C)c(OC)c2COc2ccccc2)O1 do in these assays?
Sfp PPTase inh: 9%

Results for CC(C)CC[n+]1ccn(-c2nc3ccccc3nc2[N-]S(=O)(=O)c2ccccc2)c1 ?
Sfp PPTase inh: 79µM*; G9a inh: 12%[12.7 µM]; L3MBTL1 inh: -2%; JMJD2A Tudor: -1%; HP1b binding inh: 43%; BAZ2B block: -24%

Results for COc1ccc(N2CC(NC(=O)c3c(F)cccc3Cl)CC2=O)cc1OC (stereo not given) ?
G9a inh: -4%[59 µM]; JMJD2A Tudor: -13%; HP1b binding inh: 9%; BAZ2B block: -8%

What do the screens show for `O=C(c1ccco1)N1CCN(C(c2ccc(F)cc2)c2nnnn2Cc2cccs2)CC1` (stereo not given)?
Sfp PPTase inh: -18%; G9a inh: inconclusive; L3MBTL1 inh: 6%; JMJD2A Tudor: -35%; HP1b binding inh: 17%; BAZ2B block: inconclusive

Results for CCOc1cc(C(=O)Nc2cc3c(cc2N2CCOCC2)n(C)c(=O)n3C)cc(OCC)c1OCC ?
Sfp PPTase inh: 10%; G9a inh: 14%; JMJD2A Tudor: 25µM*!; HP1b binding inh: 17%; BAZ2B block: -33%

Results for Cc1cccc(C(=O)Nc2cc3c(cc2N2CCOCC2)n(C)c(=O)n3C)c1 ?
G9a inh: -2%[59 µM]; JMJD2A Tudor: -7%; HP1b binding inh: 6%; BAZ2B block: -32%

Results for CC[C@H](C)[C@H]1O[C@]2(CC[C@@H]1C)C[C@@H]1C[C@@H](C/C=C(\C)[C@H](O[C@@H]3C[C@H](OC)[C@H](O[C@@H]4C[C@H](OC)[C@@H](O)[C@H](C)O4)[C@H](C)O3)[C@@H](C)/C=C/C=C3\CO[C@@H]4[C@H](O)C(C)=C[C@@H](C(=O)O1)[C@]34O)O2 ?
Sfp PPTase inh: 8%; G9a inh: 5%[59 µM]

How did CCOc1cc(/C=N/NC(=O)COc2nc(C)cc(COC)c2C#N)ccc1O do in these assays?
Sfp PPTase inh: 23%; G9a inh: -4%; L3MBTL1 inh: -5%; JMJD2A Tudor: -13%; HP1b binding inh: 32%; BAZ2B block: -2%

How did COc1ccc(NC(=O)CSC2=Nc3ccccc3C3=NC(CCC(=O)NCc4ccc(F)cc4)C(=O)N23)cc1Cl (stereo not given) do in these assays?
G9a inh: -8%[59 µM]; JMJD2A Tudor: -17%; HP1b binding inh: 18%; BAZ2B block: -13%

Results for CCCCOC(=O)CSC1=C(C#N)C(c2ccccc2OCC)C(C#N)C(=O)N1 (stereo not given) ?
Sfp PPTase inh: -9%; G9a inh: 29%[0.501 µM]; L3MBTL1 inh: -5%; JMJD2A Tudor: -36%; HP1b binding inh: -3%; BAZ2B block: 50µM*

Results for CC1Cc2ccccc2N1C(=O)COC(=O)c1ccc([N+](=O)[O-])o1 (stereo not given) ?
L3MBTL1 inh: inconclusive; JMJD2A Tudor: -18%; HP1b binding inh: 12%

What do the screens show for `COC(=O)[C@@]1(Cc2ccc(OC)cc2)[C@H]2c3cc(C(=O)N4CCCC4)n(Cc4ccc(C)o4)c3C[C@H]2CN1C(=O)c1ccccc1`?
Sfp PPTase inh: inconclusive; G9a inh: 79µM*; L3MBTL1 inh: -8%; BAZ2B block: 40µM*

How did CCCc1nc2ccccc2n2c(-c3ccccc3)c3c(=O)n(C)c(=O)n(C)c3c12 do in these assays?
G9a inh: 14%[59 µM]; JMJD2A Tudor: 19%; HP1b binding inh: 123%; BAZ2B block: 18%

Results for O=C(NCCc1ccccc1)C1CCN(c2ncnc3c2nc2n3CCCCC2)CC1 ?
G9a inh: 11%[59 µM]; JMJD2A Tudor: 11%; HP1b binding inh: 32%; BAZ2B block: 5%

How did CC(C)(C)c1ccc(OCC(=O)NN2Cc3ccccc3C2=N)cc1 do in these assays?
Sfp PPTase inh: 19%; G9a inh: 50µM*; L3MBTL1 inh: -14%; JMJD2A Tudor: -2%; HP1b binding inh: 52%; BAZ2B block: -14%

What do the screens show for `S=C(Nc1ccc(CN2CCCCC2)cc1)Nc1cccc(Cl)c1Cl`?
Sfp PPTase inh: -8%; G9a inh: 40µM*; JMJD2A Tudor: inconclusive; HP1b binding inh: 22%; BAZ2B block: -25%

How did NCCCCCc1nnc(SCc2ccc(F)cc2)o1 do in these assays?
G9a inh: 0%[59 µM]; JMJD2A Tudor: -13%; HP1b binding inh: 26%; BAZ2B block: -16%
